# Test results: paper PMC11995724, “Antibiotic target discovery by integrated phenotypic and activity-based profiling of electrophilic fragments” (Cell chemical biology, 2025)
# Screen size: about 3,200 compounds; about 110 (3.4%) showed an effect of 50% or more. This excerpt belongs to a sample that is enriched for strong results.
# Tested on: T1, V. cholerae SAD30
# T1 construct: SAD30
# Design: species or system S. aureus MSSA476 (TSB) or V. cholerae SAD30 (LB); 384-well bacterial growth screen at 25 uM, OD600 relative to DMSO control
# Details: relative growth, OD600, LB; 25 µM; inhibitor
row,SMILES,% of control remaining [%]
1,"Cc1ccc(N2C(=O)C=CC2=O)c([N+](=O)[O-])c1 [10-N13, 1-(4-methyl-2-nitrophenyl)-2,5-dihydro-1H-pyrrole-2,5-dione]",27.1186
2,"Cc1ccc(-n2c(C)cc(C(=O)CCl)c2C)cc1C [10-B14, 2-chloro-1-[1-(3,4-dimethylphenyl)-2,5-dimethyl-1H-pyrrol-3-yl]ethan-1-one]",97.5648
3,"Cc1ccccc1N1C(=O)CSC1=C(C#N)C(=O)N1CCCCC1 [8-B12, 2-[3-(2-methylphenyl)-4-oxo-1,3-thiazolidin-2-ylidene]-3-oxo-3-(piperidin-1-yl)propanenitrile]",78.1101
4,"Cc1cc(C(=O)CCl)c(C)[nH]1 [10-J08, 2-chloro-1-(2,5-dimethyl-1H-pyrrol-3-yl)ethan-1-one]",99.1233
5,"COc1ccc(N2C(=O)C=CC2=O)c(OC)c1 [10-J15, 1-(2,4-dimethoxyphenyl)-2,5-dihydro-1H-pyrrole-2,5-dione]",26.9628
6,"Cc1cc(C(=O)CCl)c(C)n1C(C)c1ccccc1 (stereo not drawn) [10-P17, 2-chloro-1-[2,5-dimethyl-1-(1-phenylethyl)-1H-pyrrol-3-yl]ethan-1-one]",96.4738
7,"Cc1ccc(C(=O)c2c(NC(=O)CCl)sc3c2CCCC3)cc1 [6-A12, 2-chloro-N-[3-(4-methylbenzoyl)-4,5,6,7-tetrahydro-1-benzothiophen-2-yl]acetamide]",94.644
8,"CCOc1ccc(C(=O)C(C)Cl)cc1 (stereo not shown) [10-G06, 2-chloro-1-(4-ethoxyphenyl)propan-1-one]",103.331
9,"O=C1C=CC(=O)N1c1ccc(OC(F)(F)F)cc1 [10-J19, 1-[4-(trifluoromethoxy)phenyl]-2,5-dihydro-1H-pyrrole-2,5-dione]",30.0799
10,"CC(Cl)C(=O)N1CCN(CCOc2ccc3c(c2)CCC3)CC1 (stereo not shown) [6-H17, 2-chloro-1-{4-[2-(2,3-dihydro-1H-inden-5-yloxy)ethyl]piperazin-1-yl}propan-1-one]",64.6128
11,"C=CC(=O)N1CCN(S(=O)(=O)Cc2ccon2)CC1 [1-J07, 1-{4-[(1,2-oxazol-3-yl)methanesulfonyl]piperazin-1-yl}prop-2-en-1-one]",89.2377
12,"O=C1C=CC(=O)N1CCc1ccccc1F [10-G03, 1-[2-(2-fluorophenyl)ethyl]-2,5-dihydro-1H-pyrrole-2,5-dione]",22.2872
13,"Cc1cc(C(=O)CCl)c(C)n1-c1cccc([N+](=O)[O-])c1 [10-B16, 2-chloro-1-[2,5-dimethyl-1-(3-nitrophenyl)-1H-pyrrol-3-yl]ethan-1-one]",67.329
14,"O=C1C=CC(=O)N1c1ccc(F)cc1F [10-F15, 1-(2,4-difluorophenyl)-2,5-dihydro-1H-pyrrole-2,5-dione]",26.4952
15,"CS(=O)(=O)Nc1ccc(C(=O)CCl)cc1 [10-D19, N-[4-(2-chloroacetyl)phenyl]methanesulfonamide]",31.3267
16,"CCC(=O)N1CCc2cc(C(=O)CCl)ccc21 [10-C22, 1-[5-(2-chloroacetyl)-2,3-dihydro-1H-indol-1-yl]propan-1-one]",119.54
17,"CC(=O)Nc1ccc(C(=O)CCl)cc1 [10-O12, N-[4-(2-chloroacetyl)phenyl]acetamide]",74.4983
18,"C=CC(=O)N1CCC(C(=O)NC[C@H]2C[C@@H](O)C2)(c2ccccc2)CC1 [3-O04, 4-phenyl-1-(prop-2-enoyl)-N-{[(1s,3s)-3-hydroxycyclobutyl]methyl}piperidine-4-carboxamide]",105.852
19,"C=CC(=O)NCCn1cc(Cl)c(C(F)(F)F)n1 [2-F03, N-{2-[4-chloro-3-(trifluoromethyl)-1H-pyrazol-1-yl]ethyl}prop-2-enamide]",108.106
20,"CN(C)C(=O)c1csc(C(=O)CCl)c1 [10-I07, 5-(2-chloroacetyl)-N,N-dimethylthiophene-3-carboxamide]",105.981
21,"CN(C(=O)CCl)C1CCN(c2ccccc2F)C1=O (stereo not shown) [5-A18, 2-chloro-N-[1-(2-fluorophenyl)-2-oxopyrrolidin-3-yl]-N-methylacetamide]",104.066
22,"C=CC(=O)N(CC)Cc1nc2ccsc2c(=O)[nH]1 [3-P16, N-ethyl-N-({4-oxo-3H,4H-thieno[3,2-d]pyrimidin-2-yl}methyl)prop-2-enamide]",108.146
23,"Cc1cccc(N2C(=O)C=CC2=O)c1C [10-H05, 1-(2,3-dimethylphenyl)-2,5-dihydro-1H-pyrrole-2,5-dione]",27.1186
24,"Cc1nc(C)c(C(=O)CCl)o1 [10-N08, 2-chloro-1-(2,4-dimethyl-1,3-oxazol-5-yl)ethan-1-one]",41.4572
25,"CC(C)NC(=O)C(C#N)=Cc1c(Cl)nc2ccccn12 [9-A11, 3-{2-chloroimidazo[1,2-a]pyridin-3-yl}-2-cyano-N-(propan-2-yl)prop-2-enamide]",91.8423

row,SMILES,% of control remaining [%]
1,"COc1ccccc1N1C(=O)C=CC1=O [10-O10, 1-(2-methoxyphenyl)-2,5-dihydro-1H-pyrrole-2,5-dione]",26.0277
2,"N#CC(=Cc1cc2c(cc1[N+](=O)[O-])OCO2)C(=O)NC1CCCCC1 [8-F22, 2-cyano-N-cyclohexyl-3-(6-nitro-1,3-dioxaindan-5-yl)prop-2-enamide]",83.6846
3,"COc1ccc(-c2nn(-c3ccccc3)cc2C=C(C#N)C(N)=O)cc1 [8-L16, 2-cyano-3-[3-(4-methoxyphenyl)-1-phenyl-1H-pyrazol-4-yl]prop-2-enamide]",71.7199
4,"O=C(CCl)c1cc(Cl)ccc1Cl [10-E16, 2-chloro-1-(2,5-dichlorophenyl)ethan-1-one]",49.5617
5,"O=C(CCl)Nc1ccc(Cl)c(S(=O)(=O)N2CCCCC2)c1 [4-P14, 2-chloro-N-[4-chloro-3-(piperidine-1-sulfonyl)phenyl]acetamide]",110.589
6,"O=C(CCl)NCCCc1ccccc1 [4-N04, 2-chloro-N-(3-phenylpropyl)acetamide]",112.487
7,"COc1cc(Cl)c(C)cc1N1C(=O)C=CC1=O [10-B15, 1-(4-chloro-2-methoxy-5-methylphenyl)-2,5-dihydro-1H-pyrrole-2,5-dione]",23.534
8,"O=C(CCl)N1C[C@@H]2C[C@H]1CN2c1ccccc1 [5-E22, 2-chloro-1-[(1S,4S)-5-phenyl-2,5-diazabicyclo[2.2.1]heptan-2-yl]ethan-1-one]",106.756
9,"Cc1coc(C)c1C(=O)CCl [10-M11, 2-chloro-1-(2,4-dimethylfuran-3-yl)ethan-1-one]",109.41
10,"CC(Cl)C(=O)Nc1ccc2c(c1)CCC2 (stereo not shown) [5-C19, 2-chloro-N-(2,3-dihydro-1H-inden-5-yl)propanamide]",86.9181
11,"N#CC(=Cc1ccsc1)C(=O)Nc1ccccc1Cl [9-O05, N-(2-chlorophenyl)-2-cyano-3-(thiophen-3-yl)prop-2-enamide]",98.9123
12,"C=CC(=O)N1CCC(C(=O)Nc2ccccc2NS(C)(=O)=O)CC1 [3-C06, N-(2-methanesulfonamidophenyl)-1-(prop-2-enoyl)piperidine-4-carboxamide]",107.793
13,"O=C(CCl)Nc1c(Cl)cccc1C(F)(F)F [5-B04, 2-chloro-N-[2-chloro-6-(trifluoromethyl)phenyl]acetamide]",98.0141
14,"Cc1cc(C(=O)CCl)c(C)n1CCc1ccc(F)cc1 [10-G14, 2-chloro-1-{1-[2-(4-fluorophenyl)ethyl]-2,5-dimethyl-1H-pyrrol-3-yl}ethan-1-one]",97.7206
15,"Cn1nc(C(F)(F)F)cc1CN(C(=O)CCl)C1CCCC1 [5-C16, 2-chloro-N-cyclopentyl-N-{[1-methyl-3-(trifluoromethyl)-1H-pyrazol-5-yl]methyl}acetamide]",89.1037
16,"CC(Cl)C(=O)NC(=O)Nc1ccccc1 (stereo not shown) [5-I21, 3-(2-chloropropanoyl)-1-phenylurea]",104.066
17,"C=CC(=O)Nc1ccccc1Sc1nncs1 [1-G04, N-[2-(1,3,4-thiadiazol-2-ylsulfanyl)phenyl]prop-2-enamide]",100.149
18,"COc1cc(Cl)c(C)cc1NC(=O)C(C)Cl (stereo not drawn) [6-C15, 2-chloro-N-(4-chloro-2-methoxy-5-methylphenyl)propanamide]",86.6054
19,"N#CC(=Cc1cc([N+](=O)[O-])ccc1Cl)C(N)=O [8-F21, 3-(2-chloro-5-nitrophenyl)-2-cyanoprop-2-enamide]",76.0707
20,"CCCc1ccc(C(=O)CCl)cc1 [10-C04, 2-chloro-1-(4-propylphenyl)ethan-1-one]",109.254
21,"CC(Cl)C(=O)NCCc1cn(C)nn1 (stereo not shown) [7-A14, 2-chloro-N-[2-(1-methyl-1H-1,2,3-triazol-4-yl)ethyl]propanamide]",82.7358
22,"CC(=O)N(C)Cc1ccc(C(=O)CCl)cc1 [10-H04, N-{[4-(2-chloroacetyl)phenyl]methyl}-N-methylacetamide]",100.682
23,"CC(NC(=O)CCl)C(=O)N1CCCCC1C (stereo not drawn) [5-M06, 2-chloro-N-[1-(2-methylpiperidin-1-yl)-1-oxopropan-2-yl]acetamide]",96.6691
24,"CC(Cl)C(=O)c1ccc(F)c(F)c1 (stereo not drawn) [10-A17, 2-chloro-1-(3,4-difluorophenyl)propan-1-one]",103.955
